Source: PubChem (National Center for Advancing Translational Sciences (NCATS))
Giardia FBPA inh: qHTS Assay for Inhibitors of Fructose-1,6-bisphosphate Aldolase from Giardia Lamblia; A8B2U2; purified Giardia FBPA; Potency, µM (top dose mostly 59.6 µM), actives largely listed as inhibitors; actives 0.71% (n = 290,000); further: nearly all actives have a fitted effect of over 55% in size
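Giardia FBPA (40 nM reagent) was preincubated 10 min at RT with compound (up to 57.5 uM final), then substrate plus GAPDH/TPI/NAD/arsenate coupling system with diaphorase/resazurin was added; resorufin fluorescence (525/598 nm) was read after 20 min.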
NS1 function inh: qHTS Assay for Inhibitors of Influenza NS1 Protein Function; Potency, µM (titrated, usually from 46.1 µM); actives 0.4% (n = 270,000); AID 2326, 2010; calls by dose curve; further: actives are rising curves; nearly all actives have a fitted effect of over 50% in size
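Read-out: OD600 growth recovery of NS1-expressing budding yeast. Cells grown overnight at 30C in -URA glucose medium, washed, resuspended and diluted 1:100 in 2% galactose assay medium, pH 6.0. Same strain lacking NS1 served as positive control.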
Cycloheximide cs: Cycloheximide Counterscreen for Small Molecule Inhibitors of Shiga Toxin; cell reporter, cycloheximide protein synthesis inhibition counterscreen; max response, %; actives 12% (n = 300,000); in the data active means max response mostly above about 13%, no sharp cut-off; inactive means mostly below about 14%; further: read at 38.3 µM for the half of the compounds with a filed dose
Shiga inhibitor: A qHTS for Small Molecule Inhibitors of Shiga Toxin | Vero cells, Shiga toxin protein synthesis inhibition reporter | inhibition, % at 38.7 µM | actives 9.2% (n = 290,000) | AID 2315, 2010; in the data active means inhibition mostly above about 28%, no sharp cut-off; inactive means mostly below about 43%
LmPK inh: qHTS Assay for Inhibitors of Leishmania Mexicana Pyruvate Kinase (LmPK). AID 1721, 2009. purified LmPK, Kinase-Glo ATP luminescence, 1 h. actives 0.37% (n = 290,000). Q27686. Potency, µM (doses to about 57.5 µM), hits mostly inhibitors
Target sequence (Q27686 whole entry, looked up): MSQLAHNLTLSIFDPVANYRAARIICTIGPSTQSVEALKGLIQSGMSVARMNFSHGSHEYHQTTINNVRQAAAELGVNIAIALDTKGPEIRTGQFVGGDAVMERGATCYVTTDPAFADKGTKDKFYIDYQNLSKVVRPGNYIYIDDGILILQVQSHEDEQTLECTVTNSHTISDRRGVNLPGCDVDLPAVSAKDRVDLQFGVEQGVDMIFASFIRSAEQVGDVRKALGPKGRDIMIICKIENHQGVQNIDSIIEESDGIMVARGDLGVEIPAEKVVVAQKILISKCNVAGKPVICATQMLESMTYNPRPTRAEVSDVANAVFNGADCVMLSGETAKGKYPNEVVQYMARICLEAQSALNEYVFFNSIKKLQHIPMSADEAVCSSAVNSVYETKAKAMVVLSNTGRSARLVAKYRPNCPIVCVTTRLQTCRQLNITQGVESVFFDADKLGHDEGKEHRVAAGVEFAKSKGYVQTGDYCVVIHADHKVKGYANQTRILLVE
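In 50 mM imidazole pH 7.2 with 7 mM MgCl2, LmPK (0.1 nM) turned over PEP (0.5 mM) and ADP (0.1 mM) for 1 h at room temperature. Luciferase read-out of ATP.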
Hits are given with their value; [ ] = another dose, or the depositor's remark. Only some compounds are listed: those with a hit (about 14% of all), similar ones and a draw of the others. Unless noted, the call rests on the fitted dose curve; in most records, active means well fitted curve in the direction sought with a large enough effect; inconclusive means small, poorly fitted or top-dose-only effect, or another doubt; inactive means no such curve, though single readings can be large; an effect the other way counts as inactive or inconclusive.

Screening CC(C)C(=O)Nc1ccc2c(c1)nc1n2CCSC1 returned Giardia FBPA inh inactive, NS1 function inh inactive, Cycloheximide cs inactive, Shiga inhibitor 40 and LmPK inh inactive.
For C/C(=N\Nc1ccc(Cl)cc1)c1ccccn1 the results were Giardia FBPA inh inactive, NS1 function inh inactive, Cycloheximide cs 23, Shiga inhibitor 74 and LmPK inh inactive.
CC(C)CC(=O)Nc1ccc(-c2cn3ccsc3n2)cc1 was read as Giardia FBPA inh inactive, NS1 function inh inactive, Cycloheximide cs 19, Shiga inhibitor 33 and LmPK inh inactive.
Screening COC(=O)c1cccc(NC(=O)CSc2nnc(-c3ccco3)o2)c1 returned Giardia FBPA inh inactive, NS1 function inh inactive, Cycloheximide cs inactive, Shiga inhibitor inactive and LmPK inh inactive.
For C/C(Cn1cnc([N+](=O)[O-])n1)=N\NC(=O)c1ccc(F)cc1 the results were Giardia FBPA inh inactive, NS1 function inh inactive, Cycloheximide cs 25, Shiga inhibitor 41 and LmPK inh inactive.
For Cc1ccc(CNc2ccc(CNc3ncn[nH]3)cc2)cc1 the results were Giardia FBPA inh inactive, NS1 function inh inactive, Cycloheximide cs 15, Shiga inhibitor inactive and LmPK inh inactive.
CCCS(=O)(=O)N1CCC(C(=O)NCc2ccccc2Cl)CC1 was read as Giardia FBPA inh inactive, NS1 function inh inactive, Cycloheximide cs 16.7, Shiga inhibitor inactive and LmPK inh inactive.
`NC(=O)c1ccccc1OCC(=O)Nc1ccc(Cl)c(Cl)c1` gave Giardia FBPA inh inactive, NS1 function inh inactive, Cycloheximide cs 38.5, Shiga inhibitor 71.5 and LmPK inh inactive.
For COc1ccccc1NC(=O)N1CCN(Cc2ccc3c(c2)OCO3)CC1 the results were Giardia FBPA inh inconclusive, NS1 function inh inactive, Cycloheximide cs inactive, Shiga inhibitor inactive and LmPK inh inactive.
`Cc1cc(C(=O)CSc2nc3ccccc3c(=O)[nH]2)c(C)n1C` gave Giardia FBPA inh inactive, NS1 function inh inactive, Cycloheximide cs 34, Shiga inhibitor 133 and LmPK inh inactive.
`COc1cc2c(cc1OC)CN(CC(=O)Nc1ccc(C)c(C)c1)CC2` gave Giardia FBPA inh inactive, NS1 function inh inactive, Cycloheximide cs inactive, Shiga inhibitor inactive and LmPK inh inactive.
Screening Cc1ccc2c(CSc3nnnn3C)cc(=O)oc2c1 returned Giardia FBPA inh inactive, NS1 function inh inactive, Cycloheximide cs inactive, Shiga inhibitor inactive and LmPK inh inactive.
Screening CCc1cccc(C)c1NC(=O)CCNC(=O)c1cccc(C)c1 returned Giardia FBPA inh inactive, NS1 function inh inactive, Cycloheximide cs inactive, Shiga inhibitor inactive and LmPK inh inactive.
CC(C)(C)NS(=O)(=O)c1ccc(CCC(=O)NCc2ccccn2)cc1 was read as Giardia FBPA inh inactive, NS1 function inh inactive, Cycloheximide cs inactive, Shiga inhibitor inactive and LmPK inh inactive.
CC(C)CO/N=C1/C[C@@H](O)[C@@H](O)[C@@H]2[C@@H]3C(=O)N([C@@H](C)c4ccccc4)C(=O)[C@H]3CC[C@@H]12 was read as Giardia FBPA inh inactive[12.9 µM].
Screening CC(=O)Nc1ccccc1NC(=O)C/C(C)=N/NC(=O)c1ccncc1 returned Giardia FBPA inh inactive, NS1 function inh inactive, Cycloheximide cs inactive, Shiga inhibitor inactive and LmPK inh inactive.
Screening CCC(C)/C(C)=N/NC(=O)c1ccc(CSc2nc3ccccc3s2)cc1 (stereo not given) returned Giardia FBPA inh inactive, NS1 function inh inconclusive, Cycloheximide cs 20, Shiga inhibitor inactive and LmPK inh inactive.
Screening CS(=O)(=O)N1CCc2cc(NC(=O)c3ccc(Cl)cc3Cl)ccc21 returned Giardia FBPA inh inactive, Cycloheximide cs 20.6, Shiga inhibitor inactive and LmPK inh inactive.
`O=C(CCSCc1ccccc1F)N1CCN(c2ccccn2)CC1` gave Giardia FBPA inh inactive, NS1 function inh inactive, Cycloheximide cs 28, Shiga inhibitor 79 and LmPK inh inactive.
For CSCC[C@H](NC(=O)c1ccco1)c1nnc2ccccn12 the results were Giardia FBPA inh inactive, NS1 function inh inactive, Cycloheximide cs inactive, Shiga inhibitor inactive and LmPK inh inactive.
Screening CC1SC(C)C(=O)N(CC(=O)NCc2ccc(F)cc2)C1=O (stereo not given) returned Giardia FBPA inh inactive, NS1 function inh inactive, Cycloheximide cs 12.8, Shiga inhibitor inactive and LmPK inh inactive.
Screening CCNC(=O)CSc1nc(-c2ccc(F)cc2)cs1 returned Giardia FBPA inh inactive, Cycloheximide cs 31.5, Shiga inhibitor 101.5 and LmPK inh inactive.
COC(=O)N/N=C(\C)c1ccco1 was read as Giardia FBPA inh inactive, Cycloheximide cs inactive, Shiga inhibitor inactive and LmPK inh inactive.
`Cc1ccc(NC(=O)c2ccc(NC(=O)C3CCCCC3C(=O)O)cc2)cc1` (stereo not given) gave NS1 function inh inactive, Cycloheximide cs 30, Shiga inhibitor 75 and LmPK inh inactive.
`Cc1ccc(C(=O)OCC(=O)c2c[nH]c3ccccc23)cc1NC(=O)c1ccco1` gave Giardia FBPA inh inactive, NS1 function inh inactive, Cycloheximide cs 19, Shiga inhibitor inactive and LmPK inh inactive.
`O=C(Nc1cccc(Cl)c1)C1=Cc2cc(Cl)ccc2OC1` gave Giardia FBPA inh inactive, NS1 function inh inactive, Cycloheximide cs inactive, Shiga inhibitor inactive and LmPK inh inactive.
`CC(=O)c1ccc(N(C(=O)Cn2nnc3ccccc32)C(C(=O)NCc2ccccc2)c2ccccn2)cc1` (stereo not given) gave Giardia FBPA inh inactive, NS1 function inh inactive, Cycloheximide cs 47, Shiga inhibitor 76 and LmPK inh inactive.
C/C(=N/Nc1ccc2ccccc2n1)c1ccccc1O was read as NS1 function inh inactive.
`Cc1ccc(NC(=S)N=Nc2c(O)[nH]c3ccccc23)cc1` gave Giardia FBPA inh inactive, Cycloheximide cs 22, Shiga inhibitor 53 and LmPK inh inactive.
O=C(O)c1cccc(Nc2ncnc3c2cnn3-c2ccccc2)c1 was read as Giardia FBPA inh inactive, NS1 function inh inactive, Cycloheximide cs 35, Shiga inhibitor 106 and LmPK inh inactive.
`Cc1nc2ccccc2nc1OCc1ccccc1` gave Giardia FBPA inh inactive, NS1 function inh inactive, Cycloheximide cs 18.3, Shiga inhibitor inactive and LmPK inh inactive.
`CCOc1ccc(C2C(C(=O)/C=C/c3ccco3)=C(O)C(=O)N2CCN2CCOCC2)cc1OC` (stereo not given) gave Giardia FBPA inh 7.9µM, Cycloheximide cs inactive, Shiga inhibitor inactive and LmPK inh inactive[11.5 µM].
Cc1ccc(OCC(=O)Nc2ccc(F)cc2)cc1C was read as Giardia FBPA inh inactive, NS1 function inh inactive, Cycloheximide cs 39, Shiga inhibitor 46 and LmPK inh inactive.
COC(=O)N1CCC2(CCCN(C(=O)Nc3cccc(C#N)c3)C2)CC1 was read as Giardia FBPA inh inactive.
Nc1c2c3c(sc2nc(=O)n1N)CCCC3 was read as Giardia FBPA inh inactive, NS1 function inh inactive, Cycloheximide cs inactive, Shiga inhibitor inactive and LmPK inh inactive.
COC(=O)c1ccc(N2CCN(c3ccccc3)CC2)nc1 was read as Giardia FBPA inh inactive, NS1 function inh inactive, Cycloheximide cs 25, Shiga inhibitor 45 and LmPK inh inactive.
